{
  "source": "PubChem BioAssay AID485358",
  "about": "(National Center for Advancing Translational Sciences (NCATS), 2010)",
  "note": "The whole screen tested about 340,000 compounds, of which about 1,800 (0.53%) were called active.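 The calls were made as follows: active = activation over 3 SD above normal in the single-dose calcium agonist read (cut at about 30% in these data); inactive = the rest.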 The entries come from a sample that favours actives as a whole.",
  "data": [
    {"molecular_target": "D(2) dopamine receptor (Homo sapiens) (UniProt P14416)", "sequence (P14416 whole entry, looked up)": "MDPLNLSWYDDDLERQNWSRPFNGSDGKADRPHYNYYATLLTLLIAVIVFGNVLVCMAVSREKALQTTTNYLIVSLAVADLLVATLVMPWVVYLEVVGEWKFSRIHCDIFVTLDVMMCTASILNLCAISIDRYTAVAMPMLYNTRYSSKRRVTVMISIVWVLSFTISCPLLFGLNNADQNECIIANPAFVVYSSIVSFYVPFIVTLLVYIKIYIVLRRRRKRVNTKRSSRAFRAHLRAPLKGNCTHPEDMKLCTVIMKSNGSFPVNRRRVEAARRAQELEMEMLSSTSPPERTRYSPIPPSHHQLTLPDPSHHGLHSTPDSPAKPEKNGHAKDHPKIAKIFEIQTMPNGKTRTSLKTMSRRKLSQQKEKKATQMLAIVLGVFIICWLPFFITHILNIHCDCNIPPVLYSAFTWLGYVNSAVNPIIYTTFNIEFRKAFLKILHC", "experiment": "HTS Assay for Allosteric Agonists of the Human D2 Dopamine Receptor: Primary Screen for Agonists; also: 0% is about no effect", "settings": "HEK293 T-REx D2 cells, calcium flux agonist mode; at 2 µM; stronger effect = higher value", "from_the_text": "NIH Chemical Genomics Center [NCGC] NIH Molecular Libraries Probe Centers Network [MLPCN] MLPCN Grant: NS064831-01 Assay Submitter (PI): David Sibley Dopamine receptors (DARs) are involved in the etiology and/or therapy of a number of neuropsychiatric and endocrine disorders. For instance, all receptor-based antiparkinsonian drugs work via stimulating the D2 DAR subtype whereas all FDA-approved antipsychotic agents are antagonists of this receptor. […] There are three different types of allosteric modulators that we are seeking, two of which will stimulate or augment receptor signaling, allosteric agonists and potentiators, while the third, allosteric antagonists, will attenuate receptor signaling. The present primary screening assay measures compound agonism by tracking calcium flux in a […], inducible Hek293 Trex D2 cell line.\nFreshly passaged cells are plated in 1536 well black, clear bottom plates at a density of 4000 cells/well in 3 ul of complete media containing 1x tetracycline inducer. After an overnight incubation at […] in 5% CO2, cells are loaded with 2 ul of the no wash Calcium Assay Kit (ABD Bioquest) and incubated at room temperature for 30 to 90 minutes. Agonist read: A 10 cycle (1 second/cycle) baseline measurement is taken and then the FDSS online 1536 pintool delivers 23 nl of compound library (as well as dopamine controls) to the plate. The plate is measured for kinetically at 1 cycle/sec for 180 seconds and is considered to be the agonist portion of the assay (eg, compounds which activate a positive calcium response during this portion are flagged as potential agonists). Following the 180 second read, 1 ul of either an EC20 (positive modulation assay) or EC80 (negative modulation assay) is delivered by an onboard pipette head. Measurements are taken kinetically for an additional 180 seconds.", "values": [
      {"compound": "COC(=O)C1=C(c2cccc(OCc3ccccc3)c2)C[C@@H]2CC[C@H]1N2C(=O)NNCc1ccccc1", "activation": "-0.13% (inactive)"},
      {"compound": "CCOC(=O)C1(CCc2ccccc2)CCN(Cc2ccco2)CC1", "activation": "0.433% (inactive)"},
      {"compound": "Cc1nnc(NC(=O)c2cccn(Cc3cccc(F)c3)c2=O)s1", "activation": "0.455% (inactive)"},
      {"compound": "Fc1ccc(N2CCN(Cc3ccc4c(c3)OCO4)CC2)cc1", "activation": "6.76% (inactive)"},
      {"compound": "COc1ccccc1CN1CCN(C(=O)Cc2ccccc2)CC1", "activation": "0.485% (inactive)"},
      {"compound": "COC(=O)C1=C(c2ccc3ccccc3c2)C[C@@H]2CC[C@H]1N2C(=O)NCCO", "activation": "-0.422% (inactive)"},
      {"compound": "CCOC(=O)C1(Cc2ccc(Cl)cc2)CCN(C(C)CCn2cccn2)CC1", "note": "(stereo not given)", "activation": "72.7% (active)"},
      {"compound": "CC(C)c1ccc(O)c(CN2CCN(c3ccccc3)CC2)c1", "activation": "-1.71% (inactive)"},
      {"compound": "Cc1cccc(Cn2cccc(C(=O)Nc3ccc4c(c3)OCCO4)c2=O)c1", "activation": "0.0946% (inactive)"},
      {"compound": "Fc1cccc(F)c1CN1CCN(Cc2c(F)cccc2F)CC1", "activation": "1.26% (inactive)"},
      {"compound": "Oc1cc2c(cc1CN1CCN(c3ccccc3)CC1)OCO2", "activation": "83.3% (active)"},
      {"compound": "O=C(CCC(=O)N1C[C@H]2C[C@@H](C1)c1cccc(=O)n1C2)NCc1ccccc1C(F)(F)F", "activation": "0.976% (inactive)"},
      {"compound": "COc1ccc(CN2CCN(c3ccccc3F)CC2)c(OC)c1", "activation": "71.7% (active)"},
      {"compound": "CCc1ccc(OCC(=O)N2CCN(CC(=O)Nc3ccccc3Cl)CC2)cc1", "activation": "1.2% (inactive)"},
      {"compound": "COC(=O)C1=C(c2ccc(F)cc2OCc2ccccc2)C[C@@H]2CC[C@H]1N2C(=O)NCc1ccc(OC)c(OC)c1", "activation": "-0.652% (inactive)"}
    ]}
  ]
}
